Compounds with a hit are over-represented: about 21% of the library has one in this group of screens.
Shiga inhibitor = blocks Shiga toxin action in Vero cells; Vero cells, Shiga toxin protein synthesis inhibition reporter; inhibition, % at 38.7 µM; actives 9.2% (n = 290,000); in the data active = inhibition mostly above about 28%, no sharp cut-off; inactive = mostly below about 43%; note: 0% is about no effect
SARS PLP yeast = SARS-CoV PLP inhibition in yeast | actives 0.19% (n = 330,000) | S. cerevisiae expressing SARS-CoV PLpro, growth rescue | Potency, µM (top dose mostly 32.9 µM), for inactives: at the highest dose activity, positive = growth rescue, usual class: activators | AID 485353; note: potency is the fitted concentration of half-maximal effect; 0% is about no effect; nearly all actives have a fitted effect of over 55% in size
Pf growth 48h = P. falciparum growth inhibition at 48 hours (one generation); P. falciparum luciferase growth in erythrocytes, 48 h; Potency, µM (highest dose often 28.7 µM), without a hit: at the highest dose activity change, negative = inhibition, actives largely listed as inhibitors; actives 5.9% (n = 310,000); AID 504832; active = well fitted inhibition curve with a large enough effect; inconclusive = small, poorly fitted or top-dose-only effect, or another doubt; inactive = no such curve, though single readings can be large or run the other way; note: potency is the fitted concentration of half-maximal effect; % is set by controls: 0 for no effect and ±100 for the full control effect
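Luciferase-expressing P. falciparum in infected erythrocytes (2% hematocrit, 0.1% parasitemia final) in RPMI 1640/0.5% Albumax were exposed to compound for 48 hours at 37 C, 5% CO2; growth read as luminescence.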
NS1 function inh = blocks influenza NS1 protein function. AID 2326. actives 0.4% (n = 270,000). Potency, µM (top dose mostly 46.1 µM), for inactives: top-dose activity, positive = more growth; note: potency is the fitted concentration of half-maximal effect; actives are rising curves; nearly all actives have a fitted effect of over 50% in size
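Compounds were scored for reversing the slow growth caused by influenza A NS1 in S. cerevisiae, measured by optical density at 600 nm. Assay medium contained 2% galactose at pH 6.0; NS1-free yeast of the same strain were the positive control.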
CHX counter = counter-screen for Shiga toxin inhibitors: cycloheximide protein synthesis inhibition; AID 2314; max response, %; actives 12% (n = 300,000); cell reporter, cycloheximide protein synthesis inhibition counterscreen; in the data active = max response mostly above about 13%, no sharp cut-off; inactive = mostly below about 14%; note: read at 38.3 µM for the half of the compounds with a filed dose; 0% is about no effect
Pf growth 96h = inhibits malaria parasite growth, 96 h. P. falciparum luciferase reporter growth, 96 h. Potency, µM (highest dose often 28.7 µM), for the others: at the top dose activity change, negative = inhibition, usual class: inhibitors. actives 6.9% (n = 320,000); active = well fitted inhibition curve with a large enough effect; inconclusive = small, poorly fitted or top-dose-only effect, or another doubt; inactive = no such curve, though single readings can be large or run the other way; note: potency is the fitted concentration of half-maximal effect; % is set by controls: 0 for no effect and ±100 for the full control effect
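Erythrocytes infected with luciferase-expressing P. falciparum were dispensed at 2% hematocrit and 0.05% parasitemia (final), then incubated with compounds 96 hours at 37 C in 5% CO2. Luminescence after detection reagent addition reported growth.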
An asterisk follows results filed as active. Unless noted, calls come from the whole dose curve.

`CC1(C)CC2CC(C)(CN2C(=O)COC(=O)c2cccc([N+](=O)[O-])c2)C1` (configuration not stated) gave SARS PLP yeast 2.7%.
`COc1cc(S(=O)(=O)NCC2COCCO2)ccc1-n1cnnn1` (configuration not stated) gave Shiga inhibitor -20.0, SARS PLP yeast 0.1%, Pf growth 48h -16.9%, NS1 function inh 5.3%, CHX counter 3.8 and Pf growth 96h 11.7µM*.
Cc1ncsc1C(=O)N1CCCC(C(=O)c2ccc3ccccc3c2)C1 (configuration not stated) was read as Shiga inhibitor -3.2, SARS PLP yeast 1.0%, Pf growth 48h -13.7%, NS1 function inh -19.3%, CHX counter -1.8 and Pf growth 96h -28.5%.
`CC(C)(C)OC(=O)N/N=C/c1ccc(Br)cc1` gave Shiga inhibitor 104.7*, SARS PLP yeast -2.9%, Pf growth 48h 172.0%, CHX counter 40.2* and Pf growth 96h -2.6%.
O=C(N/N=C/c1ccc(F)c(F)c1)c1cc2c(s1)-c1ccccc1CC2 was read as Shiga inhibitor -2.4, SARS PLP yeast -1.7%, Pf growth 48h 4.2%, NS1 function inh 10.4%, CHX counter -3.6 and Pf growth 96h 22.7%.
N#Cc1c(N)nc(N)nc1Nc1ccc(Br)cc1 was read as Shiga inhibitor 89.7*, SARS PLP yeast -0.8%, Pf growth 48h 191.1%, NS1 function inh -2.6%, CHX counter 41.3* and Pf growth 96h 325.2%.
NNC(=O)/C(=C/c1cccs1)NC(=O)c1ccccc1Cl was read as Shiga inhibitor 32.8, SARS PLP yeast -0.5%, Pf growth 48h -9.5%, NS1 function inh 11.9%, CHX counter -4.5 and Pf growth 96h 117.7%.
Screening O=C(Oc1ccc(/C=N/NC(=O)c2ccccn2)cc1)c1cccc(Br)c1 returned Shiga inhibitor 59.2*, SARS PLP yeast -1.8%, Pf growth 48h 72.1%, NS1 function inh 15.6%, CHX counter 27.9* and Pf growth 96h -6.8%.
Screening O=C1Nc2ccccc2C1(O)Cc1ccncc1 (configuration not stated) returned Shiga inhibitor -6.9, SARS PLP yeast 1.7%, Pf growth 48h 11.6%, NS1 function inh 1.5%, CHX counter 12.8 and Pf growth 96h 9.28µM*.
For c1ccc(CN=C2NN=C(c3ccccc3)CS2)cc1 the results were Shiga inhibitor 62.4, SARS PLP yeast 1.8%, Pf growth 48h inconclusive, CHX counter 55.0* and Pf growth 96h 167.2%.
CNC(=S)N/N=C/c1c2ccccc2c(Cl)c2ccccc12 was read as Shiga inhibitor 87.3*, SARS PLP yeast -7.3%, Pf growth 48h 2.62µM*, NS1 function inh -19.0%, CHX counter 27.4* and Pf growth 96h 10.4µM*.
`COc1cc(-c2nc3ccccn3c2NCc2ccccc2)ccc1SC1CCCCC1` gave SARS PLP yeast -2.9%, Pf growth 48h 5.22µM* and Pf growth 96h inconclusive.
For COCc1ccc(C(=O)NC(C)c2cnn(-c3ccccc3C)c2C)o1 (configuration not stated) the results were Shiga inhibitor 21.1, SARS PLP yeast 0.0%, Pf growth 48h -3.8%, NS1 function inh 1.4%, CHX counter 8.7 and Pf growth 96h 48.8%.
For O=C(CC1c2ccccc2Oc2ccccc21)Nc1ccccc1C(F)(F)F the results were Shiga inhibitor -6.5, SARS PLP yeast 5.9%, Pf growth 48h -3.8%, NS1 function inh 1.6%, CHX counter 0.7 and Pf growth 96h 28.8%.
`O=C(O)c1ccccc1-c1cn2cc(Cl)ccc2n1` gave Shiga inhibitor 10.9, SARS PLP yeast -7.5%, Pf growth 48h 137.7%, CHX counter 0.9 and Pf growth 96h 228.6%.
CSc1ncccc1C(=O)Nc1nc(C(C)(C)C)cs1 was read as Shiga inhibitor 17.7*, SARS PLP yeast -3.1%, Pf growth 48h 7.8%, NS1 function inh 0.9%, CHX counter 21.2* and Pf growth 96h 10.1%.
For CSc1nc2cc(Oc3cccc(Cl)c3Cl)c(Cl)cc2[nH]1 the results were Shiga inhibitor -7.5, SARS PLP yeast -27.8%, Pf growth 48h 6.75µM*, CHX counter 10.1 and Pf growth 96h 12µM*.
CCOC(=O)C1(CC2CCCCO2)CCN(Cc2cc3ccccc3[nH]2)CC1 (configuration not stated) was read as Shiga inhibitor 7.3, SARS PLP yeast 0.8%, Pf growth 48h 31.0%, NS1 function inh 1.1%, CHX counter -0.9 and Pf growth 96h inconclusive.
For Cc1cc(=O)[nH]c(SCC(=O)N2CCN(C(=O)c3ccco3)CC2)n1 the results were SARS PLP yeast -10.0%.
CCn1nc(C)c(/C=N/NC(=O)Cn2cncn2)c1C was read as Shiga inhibitor 15.3, SARS PLP yeast 1.7%, Pf growth 48h 25.3%, NS1 function inh -0.9%, CHX counter 17.1 and Pf growth 96h -1.8%.
Screening CCOC(=O)c1c(NC(=O)COC(=O)c2ccc(O)cc2)sc(C(=O)N(C)C)c1C returned Shiga inhibitor 12.2, SARS PLP yeast -1.1%, Pf growth 48h 11.7µM*, NS1 function inh -8.8%, CHX counter 5.4 and Pf growth 96h inconclusive.
`c1ccc(CSc2ccc(-c3cccs3)nn2)cc1` gave Shiga inhibitor 40.1*, SARS PLP yeast 1.4%, Pf growth 48h 200.3%, NS1 function inh -0.9%, CHX counter 31.0* and Pf growth 96h 155.5%.
`CC(C)(C)c1ccc(NC(=S)NCc2cccs2)cc1` gave Shiga inhibitor 54.2, SARS PLP yeast 12.9%, NS1 function inh -33.9%, CHX counter 22.8* and Pf growth 96h inconclusive.
`COc1ccc(OC)c(Cc2nnc(CCC(=O)N3CCCCC3)o2)c1` gave Shiga inhibitor 73.0*, SARS PLP yeast -1.0%, Pf growth 48h 10.5%, NS1 function inh -4.7%, CHX counter 22.5* and Pf growth 96h inconclusive.
COc1ccc(Oc2cc(C(F)(F)F)nc(N(C)C)n2)cc1 was read as Shiga inhibitor -18.2, SARS PLP yeast 0.4%, Pf growth 48h 0.1%, NS1 function inh -0.5%, CHX counter -3.4 and Pf growth 96h 0.0%.
Screening Cc1ccc(N(CC(=O)N2CCc3ccccc3C2)S(C)(=O)=O)cc1 returned Shiga inhibitor -8.5, SARS PLP yeast 5.8%, Pf growth 48h -8.3%, NS1 function inh 17.3%, CHX counter 4.3 and Pf growth 96h inconclusive.
O=C(c1ccc(CS(=O)(=O)c2ccccc2)o1)N1CCOCC1 was read as Shiga inhibitor 15.7, SARS PLP yeast 4.2%, NS1 function inh -11.6%, CHX counter 5.5 and Pf growth 96h 11.7µM*.
